Screening data (PubChem)
FadD28 FP inh: blocks FadD28 binding to the bisubstrate probe; inhibition, % at 12.5 µM; actives 0.22% (n = 360,000); fluorescence polarization; in the data active = inhibition above about 8.5%, passing the limit was not always enough
DUSP3 inh: DUSP3 (human) phosphatase inhibition. P51452. recombinant VHR phosphatase, pNPP absorbance. inhibition, % at 13.3 µM. actives 0.52% (n = 290,000); in the data active = inhibition above about 50%
Target sequence (P51452 whole entry, looked up): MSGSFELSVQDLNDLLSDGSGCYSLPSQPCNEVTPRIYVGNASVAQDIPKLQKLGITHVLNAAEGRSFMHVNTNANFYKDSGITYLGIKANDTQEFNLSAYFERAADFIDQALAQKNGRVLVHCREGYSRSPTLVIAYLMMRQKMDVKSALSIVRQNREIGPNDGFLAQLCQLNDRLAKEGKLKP
Mtb BioA inh: inhibitors of Mycobacterium tuberculosis BioA enzyme | purified M. tuberculosis BioA enzyme, plate reader | inhibition, % at 9.99 µM | actives 0.096% (n = 360,000); in the data active = inhibition above about 40%
TcdB GH inh: blocks C. difficile toxin B glycohydrolase activity; actives 0.24% (n = 350,000); TcdB glycohydrolase enzymatic assay, plate reader; P18177; inhibition, % at 9.99 µM; in the data active = inhibition above about 10%
Yp Topo-I inh: blocks Yersinia pestis topoisomerase I activity; activity, % at 10 µM; Y. pestis Topo-I cleavage product accumulation, plate reader; AID 504884; actives 0.064% (n = 360,000); in the data active = activity above about 50%, passing the limit was not always enough
MazF activator: increases E. coli MazEF RNase cleavage of RNA; activation, % at 20 µM; actives 0.32% (n = 350,000); AID 504720; FAM/BHQ RNA-DNA oligo cleavage fluorescence, 5 h; in the data active = activation above about 50%
Target sequence (P0AE70 whole entry, looked up): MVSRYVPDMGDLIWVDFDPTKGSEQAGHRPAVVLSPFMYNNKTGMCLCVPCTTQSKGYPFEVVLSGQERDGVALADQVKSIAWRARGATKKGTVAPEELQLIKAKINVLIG
Numbers without * were called inactive; ! = a repeat was not active. A selection: hits, their analogues and other compounds. The true share with any hit is near 1%.

CC1(C)Cc2c(cnn2-c2ccc(F)cc2)C(NC(=O)CCC(F)(F)F)C1 (stereo not given) was read as FadD28 FP inh 1, DUSP3 inh 59*, Mtb BioA inh 0, TcdB GH inh 1, Yp Topo-I inh 11 and MazF activator 8.
CCCCCn1c(=O)c(C(=O)c2ccccc2)nc2ccccc21 was read as FadD28 FP inh -4, DUSP3 inh 15, Mtb BioA inh 0, TcdB GH inh 1, Yp Topo-I inh 20 and MazF activator 4.
Screening Cc1nc(N)sc1C(=O)N/N=C/c1ccccc1[N+](=O)[O-] returned FadD28 FP inh -1, DUSP3 inh 7, Mtb BioA inh -4, TcdB GH inh 0 and Yp Topo-I inh inconclusive.
Screening Cc1ccc(CNC(=O)C(Cc2ccccc2)NS(=O)(=O)c2ccc(Br)s2)cc1 (stereo not given) returned FadD28 FP inh 50*, DUSP3 inh -14, TcdB GH inh 0, Yp Topo-I inh -3 and MazF activator -9.
`COc1ccc2nc(C)cc(SCC(=O)N/N=C/c3ccco3)c2c1` gave DUSP3 inh 22, TcdB GH inh 2, Yp Topo-I inh 4 and MazF activator -24.
COc1ccc(-c2nc(C#N)c(NCc3ccc(F)cc3)o2)cc1OC was read as FadD28 FP inh 11*, DUSP3 inh 24, Mtb BioA inh 3, Yp Topo-I inh 0 and MazF activator 5.
`O=C(NCCCN1CCCC1=O)c1c(O)nc2ccccn2c1=O` gave FadD28 FP inh -4, DUSP3 inh 52*, Mtb BioA inh -1, TcdB GH inh 0, Yp Topo-I inh -5 and MazF activator 6.
`FC(F)(F)c1cc(Cl)c2nc(-c3ccccc3)c(Cc3ccsc3)n2c1` gave TcdB GH inh 10*.
CCN(CC)c1ccc(/C=C2/C(=O)c3ccc(C(=O)O)cc3C2=O)cc1 was read as FadD28 FP inh 18*, DUSP3 inh -14, TcdB GH inh 2, Yp Topo-I inh -14 and MazF activator 74*.
`CCCNC(=S)NCCN1CCCCC1` gave FadD28 FP inh -3, DUSP3 inh 42, Mtb BioA inh 0, Yp Topo-I inh -6 and MazF activator 14.
For Cc1ccc(NC(=S)N2CCC(NC(=O)c3ccc(C)cc3)CC2)cc1 the results were FadD28 FP inh 0, DUSP3 inh -26, Mtb BioA inh -1, TcdB GH inh 1, Yp Topo-I inh 6 and MazF activator 12.
For CCC(=O)N1[C@H](CN(C)C(=O)c2ccccc2F)[C@@H](c2ccccc2)[C@@H]1CO the results were Mtb BioA inh 3.
For Cc1ccc(NC(=S)N2CCC(NC(=O)c3cccc(F)c3)CC2)cc1 the results were FadD28 FP inh 0, DUSP3 inh 55*, Mtb BioA inh 1, TcdB GH inh 1, Yp Topo-I inh -1 and MazF activator 0.
`OC(c1cccc(OCc2ccccc2)c1)c1nnc(-c2ccccc2)o1` (stereo not given) gave FadD28 FP inh -4, DUSP3 inh 3, Mtb BioA inh 0, Yp Topo-I inh 33 and MazF activator -13.
For CCOC(=O)CSC1=C(C#N)C(c2ccc(Cl)cc2)CC(=O)N1 (stereo not given) the results were FadD28 FP inh -2, DUSP3 inh 8, Mtb BioA inh 2, TcdB GH inh 0, Yp Topo-I inh 6 and MazF activator 0.
For COc1ccccc1/C=C/c1ccc2cccc(O)c2n1 the results were FadD28 FP inh -2, DUSP3 inh 53*, Mtb BioA inh -1, TcdB GH inh 0, Yp Topo-I inh 5 and MazF activator 0.
COc1ccccc1Oc1cn[nH]c1-c1ccc(O)cc1O was read as FadD28 FP inh 1, DUSP3 inh 1, TcdB GH inh 19*, Yp Topo-I inh 1 and MazF activator 3.
`CN(C)[C@@H]1C(=O)C(C(N)=O)=C(O)[C@@]2(O)C(=O)C3=C(O)c4c(O)cccc4[C@@](C)(O)C3[C@H](O)C12` (stereo not given in full) gave FadD28 FP inh 31*!, Mtb BioA inh 0, TcdB GH inh -5, Yp Topo-I inh -9 and MazF activator -16.
Screening COc1cc(C(O)c2nc3ccccc3s2)cc(OC)c1OC (stereo not given) returned FadD28 FP inh 24*, DUSP3 inh 19, Mtb BioA inh 2, TcdB GH inh 0, Yp Topo-I inh -6 and MazF activator 12.
For CN(C)CC(=O)N1[C@@H](CO)[C@@H](c2ccccc2)C12CN(C(=O)c1ccccc1)C2 the results were TcdB GH inh 1.
`COc1ccc(-c2ccc3c(c2)C2CC3CCN2C(=O)C2CCCCC2)cc1` (stereo not given) gave FadD28 FP inh 2, Mtb BioA inh -1, TcdB GH inh 1, Yp Topo-I inh 26 and MazF activator -1.
`COC(=O)CN(C)C(=O)c1ccc(OC)c(OC2CCN(C(C)C)CC2)c1` gave FadD28 FP inh -4, DUSP3 inh 57*, Mtb BioA inh -1, TcdB GH inh 2, Yp Topo-I inh 16 and MazF activator 6.
`Cc1ccc(NC(=O)c2sc(Cl)nc2-c2ccccc2)cc1C` gave FadD28 FP inh -4, DUSP3 inh 33, Mtb BioA inh -4, Yp Topo-I inh 16 and MazF activator 67*.
CN(C)C(=O)[C@@H]1N[C@@H]2c3ccc(-c4ccc(F)cc4)c(=O)n3C[C@@H]2[C@H]1CO was read as Mtb BioA inh 1.
O=C1C=C(N2CCOCC2)c2ccccc2C1=O was read as FadD28 FP inh 2, DUSP3 inh 18, Mtb BioA inh -3, TcdB GH inh 0, Yp Topo-I inh 1 and MazF activator 7.
`CCS(=O)(=O)c1nc(S(=O)(=O)c2ccc(Cl)cc2)c(N2CCC(C(N)=O)CC2)s1` gave FadD28 FP inh -1, DUSP3 inh 56*, Mtb BioA inh 0, TcdB GH inh 1, Yp Topo-I inh 1 and MazF activator 9.
CCCC(=O)N1CC2(CCN(C(=O)NC(C)C)CC2)c2c([nH]c3cc(OC)ccc23)[C@@H]1CO was read as TcdB GH inh 1.
O=C(CSCCO)Nc1cccc([N+](=O)[O-])c1 was read as FadD28 FP inh -1, DUSP3 inh -4, Yp Topo-I inh -1 and MazF activator 0.
CCOc1ccc(/C=N/n2nnnc2N)cc1O was read as FadD28 FP inh -1, DUSP3 inh -34, Mtb BioA inh 1, TcdB GH inh 19*, Yp Topo-I inh 1 and MazF activator 7.
For C[C@@H]1CN([C@@H](C)CO)C(=O)Cc2cc(N(C)C)ccc2O[C@H]1CN(C)C(=O)Nc1ccc(C(F)(F)F)cc1 the results were Mtb BioA inh -3 and TcdB GH inh -15.
For O=C1/C(=C/c2cccs2)CCC/C1=C\c1cccs1 the results were FadD28 FP inh -4, DUSP3 inh -17, Mtb BioA inh 1, TcdB GH inh 2, Yp Topo-I inh 14 and MazF activator -24.
